Screening data from PubChem.
ALDH1A1 inh: ALDH1A1 (human) enzyme inhibition; P00352; Potency, µM (titrated, usually from 75.3 µM), for the others: at the top dose activity, negative = inhibition, usual class: inhibitors; Purified ALDH1A1, NADH fluorescence, propionaldehyde substrate; 220,000 tested, 7.3% active; active = well fitted inhibition curve with a large enough effect, not every such curve was filed as active; inconclusive = small, poorly fitted or top-dose-only effect, or another doubt; inactive = no such curve, though single readings can be large or run the other way;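 also: potency is read from the fitted curve at half-maximal effect; plate controls were no enzyme wells and a reference inhibitor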
Target sequence (P00352 whole entry, looked up): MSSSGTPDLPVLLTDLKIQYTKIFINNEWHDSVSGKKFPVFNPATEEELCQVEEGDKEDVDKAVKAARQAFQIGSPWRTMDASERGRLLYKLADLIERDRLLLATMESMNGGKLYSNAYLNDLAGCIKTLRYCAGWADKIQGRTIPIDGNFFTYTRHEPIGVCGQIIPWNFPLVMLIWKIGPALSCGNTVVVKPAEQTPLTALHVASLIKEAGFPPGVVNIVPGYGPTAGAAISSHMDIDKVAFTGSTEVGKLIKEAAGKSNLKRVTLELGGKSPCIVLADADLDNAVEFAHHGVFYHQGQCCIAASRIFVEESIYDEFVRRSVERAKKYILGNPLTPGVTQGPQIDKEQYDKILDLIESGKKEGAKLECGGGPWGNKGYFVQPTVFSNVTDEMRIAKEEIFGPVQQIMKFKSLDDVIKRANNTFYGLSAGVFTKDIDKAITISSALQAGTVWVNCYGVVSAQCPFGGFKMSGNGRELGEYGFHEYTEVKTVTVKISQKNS
HTT aggregate: reduces HttQ103-GFP aggregates in PC12 cells; 220,000 tested, 1.1% active; Potency, µM (top dose mostly 46.1 µM), for inactives: at the top dose activity change, negative = inhibition, usual class: inhibitors; AID 1688; PC12 HttQ103-GFP aggregates, Acumen cytometry, 40 h; also: potency is read from the fitted curve at half-maximal effect; % is scaled to controls: 0 for no effect and ±100 for the full control effect; nearly all actives have a fitted effect of over 60% in size
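Using laser scanning cytometry, GFP-positive aggregates were counted after lysis of PC12 cells induced with 100 nM tebufenozide to express HTT exon 1 Q103–GFP. Compounds were tested in titration.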
HTT ATP protect: Huntington cell model cytoprotection by ATP luminescence; Potency, µM (top dose mostly 56.4 µM), for inactives: cytoprotection (ATP increase), most hits filed as activators; 230,000 tested, 0.14% active; PC12 HTT-Q103 induced, cytoprotection, ATP luminescence, 40 h; AID 1471; also: potency is read from the fitted curve at half-maximal effect; % of control where 0% means no effect; nearly all actives have a fitted effect of over 45% in size
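Compounds added alongside 100 nM tebufenozide, which induces toxic Q103 huntingtin exon 1-GFP in stable PC12 cells; surviving cells quantified by luminescent ATP measurement. Medium: phenol red-free DMEM, 5% equine and 5% calf serum.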
HPGD inh: blocks human HPGD enzyme activity; P15428; 150,000 tested, 4.3% active; purified HPGD, NADH fluorescence kinetic, PGE2 substrate; Potency, µM, for inactives: at the highest dose activity change, negative = inhibition, most hits filed as inhibitors; active = well fitted inhibition curve with a large enough effect, not every such curve was filed as active; inconclusive = small, poorly fitted or top-dose-only effect, or another doubt; inactive = no such curve, though single readings can be large or run the other way; also: potency is read from the fitted curve at half-maximal effect; % is scaled to controls: 0 for no effect and ±100 for the full control effect
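NADH formation kinetics: reaction with 30 uM PGE2 and 1 mM NAD+ (final), 20 nM enzyme, Tris-HCl pH 8 with Tween 20, after 15 min compound preincubation at room temperature. Fluorescence change, last versus first of five reads.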
CBFb-RUNX1 inh: blocks binding between human CBF-beta and RUNX1; Q01196+Q13951; 230,000 tested, under 10 active; AID 1477; AlphaScreen CBFb-His/RUNX1-biotin binding, biochemical; Potency, µM (series often up to 59.8 µM), for the others: at the highest dose activity, negative = inhibition, usual class: inhibitors; also: % of control where 0% means no effect
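CBF-beta (His) and RUNX1 (biotin), 30 nM each; 20 min preassociation; + compound, 15 min; + beads 50 ng each (Ni, streptavidin), 90 min; RT; AlphaScreen read.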
JMJD2E inh: JMJD2E (human) inhibition; B2RXH2; JMJD2E catalytic domain, FDH-coupled NADH fluorescence (FDH is formaldehyde dehydrogenase); Potency, µM (highest dose often 57.1 µM), inactives show at the highest dose activity change, negative = inhibition, hits mostly inhibitors; 230,000 tested, 1.6% active; AID 2147; active = well fitted inhibition curve with a large enough effect, not every such curve was filed as active; inconclusive = small, poorly fitted or top-dose-only effect, or another doubt; inactive = no such curve, though single readings can be large or run the other way;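 also: potency is read from the fitted curve at half-maximal effect; 0% = wells with enzyme and -100% = buffer wells without enzyme; nearly all actives have a fitted effect of over 50% in size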
The depositor's hits bear a star; ? = inconclusive; nt = no result shown; [ ] = remark or other dose. Most compounds without a hit are left out; they make up all but 9.8% or so of the library. Unless noted, calls follow the shape of the dose curve; as a rule, active = well fitted curve in the direction sought with a large enough effect; inconclusive = small, poorly fitted or top-dose-only effect, or another doubt; inactive = no such curve, though single readings can be large; an effect the other way counts as inactive or inconclusive.

SMILES | ALDH1A1 inh | HTT aggregate | HTT ATP protect | HPGD inh | CBFb-RUNX1 inh | JMJD2E inh
NC(Cc1ccccc1)C(O)c1ccco1 (stereo not drawn) | nt | nt | nt | nt | 7% | nt
CC(C)CCNC(=O)C1CC(c2ccc(C(F)(F)F)cc2)=NO1 (stereo not drawn) | nt | -2%[9.22 µM] | 22%[10 µM] | nt | 5% | 1%
O=C(Nc1ccc(S(=O)(=O)NC2CCCCC2)cc1)c1ccc(Br)o1 | -7% | -31% | -9%[0.074 µM] | 14µM* | 1% | -4%
C/C=C/Cn1c(N2CCCCCC2)nc2c1c(=O)[nH]c(=O)n2C | ? | -4% | -5% | -17% | 1% | -16%
CCCCCn1c(CN2CCN(C(=O)OCC)CC2)nc2c1c(=O)[nH]c(=O)n2C | 11µM* | 0% | -1%[10 µM] | 0% | 11% | -8%
O=C(NC1CCCCC1)N1CCN(S(=O)(=O)c2ccc(F)cc2)CC1 | 6% | -11%[9.22 µM] | -2%[10 µM] | nt | -4% | 7%
O=C(c1ccco1)N1CCN(C(=O)c2ccc(COc3ccc4c(c3)CCC4)o2)CC1 | 28µM* | -21% | -49% | 28µM* | -8% | -7%
O=C(C1COc2ccccc2O1)N1CCCC1 (stereo not drawn) | ? | 0%[9.22 µM] | 6% | 13µM* | 0% | 4%
Nc1cc(OC(=O)c2ccco2)nn1S(=O)(=O)c1ccc(F)cc1 | 14µM* | 9% | -38% | nt | 3% | -3%
CCC(=O)c1ccc(OCc2ccc(C(=O)OC)o2)c(OC)c1 | ? | 16%[9.22 µM] | -1% | 22µM* | 3% | 1%
Cc1sc2nc3c(SC(C)C(=O)O)cc(C(=O)c4ccccc4O)cn3c(=O)c2c1C (stereo not drawn) | 8.9µM* | ? | -65%[10 µM] | -21% | 0% | 4%
COC(=O)CCC(=O)NC(=S)Nc1sc(C)c(C)c1C(N)=O | ? | 3% | nt | -30% | 5% | 10%
O=C(c1ccc(S(=O)(=O)c2ccccc2Cl)c([N+](=O)[O-])c1)N1CCCCCC1 | ? | ? | 2%[10 µM] | 25µM* | -8% | -5%
CCc1nc2c(nnn2Cc2ccc(F)cc2)c(=O)[nH]1 | -8% | 1% | 0% | 14µM* | 2% | -2%
O=C(COc1cc(F)ccc1[N+](=O)[O-])Nc1ccc(N2CCOCC2)cc1 | 13µM* | -6% | -47% | nt | 2% | -3%
CN(C)c1ccc(-c2ccc3ncnc(N(C)C)c3c2)cc1 | ? | nt | -75% | nt | nt | nt
CCOC(=O)c1c(C)[nH]c(C(=O)Cn2c(=O)c3c(ncn3CC)n(Cc3ccccc3)c2=O)c1C | 2% | 25% | -16%[10 µM] | -13% | -7% | 2%
CC(C)Cn1c(N)c(C(=O)COC(=O)c2ccc(O)cc2)c(=O)n(C)c1=O | 7.9µM* | 25% | nt | nt | 5% | 4%
CCN(CC)S(=O)(=O)c1ccc(OC)c(NC(=O)c2cccs2)c1 | ? | -14%[9.22 µM] | 0%[10 µM] | nt | -2% | 7%
COc1cc(C(=O)N(Cc2ccco2)Cc2cc3ccccc3[nH]c2=O)cc(OC)c1OC | 22µM* | 20% | 9% | -19% | -2% | ?
CN(CC(=O)Nc1ccc(F)cc1)C(=O)COc1ccc([N+](=O)[O-])cc1Cl | -1% | 0% | -39% | nt | 5% | 3%
C=CCC1CCCC(=O)N2CCCC12 (stereo not drawn) | -3%[120 µM] | nt | -12%[96.6 µM] | -9% | 15%[136 µM] | nt
NC1=C(c2ccc(F)cc2)C(=O)CS1 | 20µM* | ? | 6% | 6.3µM* | 1% | 1%
CC(CCc1ccccc1)NC(=O)CN1CCOc2ccccc21 (stereo not drawn) | nt | nt | -4% | nt | nt | nt
COc1ccc(OC)c(C2=C/C(=C/c3ccccn3)C(=O)O2)c1 | ? | -4% | -12% | nt | ? | 25µM*
C=C(C)CNC(=S)N=Nc1c(O)[nH]c2ccc([N+](=O)[O-])cc12 | -7% | ? | -12% | nt | -26% | 5%
COc1cc(CN2CCN(Cc3ccc([N+](=O)[O-])cc3)CC2)c([N+](=O)[O-])cc1OC | 35µM* | ? | 24%[10 µM] | nt | -15% | ?
Cc1oc(-c2ccccc2Cl)nc1CSc1nc2c(c(=O)[nH]1)CCC2 | -8% | 14% | nt | 2.8µM* | 1%[2.36 µM] | 1%
